# Test results reported in publication PMC5540273 (PLoS ONE, 2017).
# Read-outs that look alike come from different tables or passages of the source.
# Key:
# FGFR4 = conditions: concentration: 1 μM, replicates: in singlicate; n = 1
# FGR = conditions: concentration: 1 μM, replicates: in singlicate; n = 1
# FLT1 = conditions: concentration: 1 μM, replicates: in singlicate; n = 1
# FLT3-autoinhibited = conditions: concentration: 1 μM, replicates: in singlicate; n = 1
# FLT3 = conditions: concentration: 1 μM, replicates: in singlicate; n = 1
# FLT4 = conditions: concentration: 1 μM, replicates: in singlicate; n = 1
# FRK = conditions: concentration: 1 μM, replicates: in singlicate; n = 1
# FYN = conditions: concentration: 1 μM, replicates: in singlicate; n = 1
# GAK = conditions: concentration: 1 μM, replicates: in singlicate; n = 1
# GCN2(Kin.Dom.2,S808G) = test system: T1, GCN2(Kin.Dom.2,S808G); conditions: concentration: 1 μM, replicates: in singlicate; n = 1
# T1 construct: gene EIF2AK4
# GRK1 = conditions: concentration: 1 μM, replicates: in singlicate; n = 1
# GRK2 = test system: T2, GRK2; conditions: concentration: 1 μM, replicates: in singlicate; n = 1
# T2 construct: gene ADRBK1
# GRK3 = test system: T3, GRK3; conditions: concentration: 1 μM, replicates: in singlicate; n = 1
# T3 construct: gene ADRBK2
# GRK4 = conditions: concentration: 1 μM, replicates: in singlicate; n = 1
# GRK7 = conditions: concentration: 1 μM, replicates: in singlicate; n = 1
# GSK3A = conditions: concentration: 1 μM, replicates: in singlicate; n = 1
# GSK3B = conditions: n = 1
# HASPIN = test system: T4, HASPIN; conditions: concentration: 1 μM, replicates: in singlicate; n = 1
# T4 construct: gene GSG2
# HCK = conditions: concentration: 1 μM, replicates: in singlicate; n = 1
# HIPK1 = conditions: concentration: 1 μM, replicates: in singlicate; n = 1
# [1] = concentration: 1 μM, replicates: in singlicate
# 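Also: KINOMEscan kinase panel screen.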
compound,measurement,setting,value
Clc1cc(Nc2ncnc3cc[nH]c23)ccc1OCc1ccccn1,%Inh,FGFR4,4%
same,%Inh,FGR,24%
same,%Inh,FLT1,0%
same,%Inh,FLT3-autoinhibited,5%
same,%Inh,FLT3,7%
same,%Inh,FLT4,0%
same,%Inh,FRK,15%
same,%Inh,FYN,0%
same,%Inh,GAK,3%
same,%Inh,"GCN2(Kin.Dom.2,S808G)",0%
same,%Inh,GRK1,15%
same,%Inh,GRK2,0%
same,%Inh,GRK3,9%
same,%Inh,GRK4,25%
same,%Inh,GRK7,14%
same,%Inh,GSK3A,6%
same,%Inh,GSK3B; [1],7%
same,%Inh,HASPIN,0%
same,%Inh,HCK,41%
same,%Inh,HIPK1,28%
Nc1nccc2scc(-c3ccc4c(c3)CCN4C(=O)Cc3cc(F)ccc3F)c12 [GSK2587663],%Inh,FGFR4,7%
same,%Inh,FGR,40%
same,%Inh,FLT1,37%
same,%Inh,FLT3-autoinhibited,0%
same,%Inh,FLT3,0%
same,%Inh,FLT4,0%
same,%Inh,FRK,11%
same,%Inh,FYN,12%
same,%Inh,GAK,0%
same,%Inh,"GCN2(Kin.Dom.2,S808G)",13%
same,%Inh,GRK1,0%
same,%Inh,GRK2,0%
same,%Inh,GRK3,40%
same,%Inh,GRK4,0%
same,%Inh,GRK7,0%
same,%Inh,GSK3A,17%
same,%Inh,GSK3B; [1],1%
same,%Inh,HASPIN,0%
same,%Inh,HCK,0%
same,%Inh,HIPK1,0%
Fc1cccc(COc2ccc(Nc3ncnc4cc[nH]c34)cc2Cl)c1,%Inh,FGFR4,11%
same,%Inh,FGR,18%
same,%Inh,FLT1,6%
same,%Inh,FLT3-autoinhibited,16%
same,%Inh,FLT3,0%
same,%Inh,FLT4,0%
same,%Inh,FRK,21%
same,%Inh,FYN,13%
same,%Inh,GAK,14%
same,%Inh,"GCN2(Kin.Dom.2,S808G)",0%
same,%Inh,GRK1,22%
same,%Inh,GRK2,20%
same,%Inh,GRK3,3%
same,%Inh,GRK4,35%
same,%Inh,GRK7,23%
same,%Inh,GSK3A,12%
same,%Inh,GSK3B; [1],8%
same,%Inh,HASPIN,0%
same,%Inh,HCK,24%
same,%Inh,HIPK1,27%
Fc1ccc(-c2ncn(CCCNCc3ccccc3)c2-c2ccncc2)cc1,%Inh,FGFR4,0%
same,%Inh,FGR,17%
same,%Inh,FLT1,0%
same,%Inh,FLT3-autoinhibited,0%
same,%Inh,FLT3,0%
same,%Inh,FLT4,22%
same,%Inh,FRK,0%
same,%Inh,FYN,0%
same,%Inh,GAK,0%
same,%Inh,"GCN2(Kin.Dom.2,S808G)",0%
same,%Inh,GRK1,12%
same,%Inh,GRK2,0%
same,%Inh,GRK3,0%
same,%Inh,GRK4,12%
same,%Inh,GRK7,5%
same,%Inh,GSK3A,8%
same,%Inh,GSK3B; [1],28%
same,%Inh,HASPIN,12%
same,%Inh,HCK,7%
same,%Inh,HIPK1,25%
CSc1nn2c(=O)cc(N3CCOCC3)nc2n1Cc1cccc(Cl)c1Cl [GSK2347225],%Inh,FGFR4,15%
same,%Inh,FGR,30%
same,%Inh,FLT1,24%
same,%Inh,FLT3-autoinhibited,0%
same,%Inh,FLT3,0%
same,%Inh,FLT4,0%
same,%Inh,FRK,11%
same,%Inh,FYN,17%
same,%Inh,GAK,9%
same,%Inh,"GCN2(Kin.Dom.2,S808G)",1%
same,%Inh,GRK1,20%
same,%Inh,GRK2,0%
same,%Inh,GRK3,0%
same,%Inh,GRK4,17%
same,%Inh,GRK7,0%
same,%Inh,GSK3A,16%
same,%Inh,GSK3B; [1],8%
same,%Inh,HASPIN,0%
same,%Inh,HCK,0%
same,%Inh,HIPK1,11%
O=C(Nc1ccccc1F)NC1CCN(c2ccnc(Nc3ccc(F)cc3)n2)C1 (stereo not drawn) [GSK1379722],%Inh,FGFR4,7%
same,%Inh,FGR,9%
same,%Inh,FLT1,26%
same,%Inh,FLT3-autoinhibited,0%
same,%Inh,FLT3,1%
same,%Inh,FLT4,14%
same,%Inh,FRK,9%
same,%Inh,FYN,0%
same,%Inh,GAK,0%
same,%Inh,"GCN2(Kin.Dom.2,S808G)",4%
same,%Inh,GRK1,0%
same,%Inh,GRK2,0%
same,%Inh,GRK3,57%
same,%Inh,GRK4,0%
same,%Inh,GRK7,0%
same,%Inh,GSK3A,0%
same,%Inh,GSK3B; [1],8%
same,%Inh,HASPIN,0%
same,%Inh,HCK,0%
same,%Inh,HIPK1,0%
CC(=O)Nc1n[nH]c2ncc(-c3ccccc3)cc12 [SB-548492],%Inh,FGFR4,0%
same,%Inh,FGR,16%
same,%Inh,FLT1,25%
same,%Inh,FLT3-autoinhibited,47%
same,%Inh,FLT3,74%
same,%Inh,FLT4,0%
same,%Inh,FRK,0%
same,%Inh,FYN,0%
same,%Inh,GAK,31%
same,%Inh,"GCN2(Kin.Dom.2,S808G)",27%
same,%Inh,GRK1,26%
same,%Inh,GRK2,0%
same,%Inh,GRK3,0%
same,%Inh,GRK4,18%
same,%Inh,GRK7,31%
same,%Inh,GSK3A,78%
same,%Inh,GSK3B; 1 µM,50%
same,%Inh,HASPIN,42%
same,%Inh,HCK,9%
same,%Inh,HIPK1,45%
Cc1cccc(-c2nc(Nc3ccc4[nH]nnc4c3)c3ccccc3n2)n1 [GW867587],%Inh,FGFR4,0%
same,%Inh,FGR,0%
same,%Inh,FLT1,0%
same,%Inh,FLT3-autoinhibited,0%
same,%Inh,FLT3,0%
same,%Inh,FLT4,0%
same,%Inh,FRK,0%
same,%Inh,FYN,0%
same,%Inh,GAK,0%
same,%Inh,"GCN2(Kin.Dom.2,S808G)",0%
same,%Inh,GRK1,3%
same,%Inh,GRK2,0%
same,%Inh,GRK3,24%
same,%Inh,GRK4,0%
same,%Inh,GRK7,0%
same,%Inh,GSK3A,0%
same,%Inh,GSK3B; [1],0%
same,%Inh,HASPIN,0%
same,%Inh,HCK,10%
same,%Inh,HIPK1,0%
Clc1cccc(-c2nc(Nc3ccncc3)c3ccccc3n2)c1 [GW873004],%Inh,FGFR4,0%
same,%Inh,FGR,55%
same,%Inh,FLT1,34%
same,%Inh,FLT3-autoinhibited,0%
same,%Inh,FLT3,17%
same,%Inh,FLT4,52%
same,%Inh,FRK,29%
same,%Inh,FYN,0%
same,%Inh,GAK,3%
same,%Inh,"GCN2(Kin.Dom.2,S808G)",0%
same,%Inh,GRK1,10%
same,%Inh,GRK2,0%
same,%Inh,GRK3,0%
same,%Inh,GRK4,0%
same,%Inh,GRK7,0%
same,%Inh,GSK3A,0%
same,%Inh,GSK3B; [1],0%
same,%Inh,HASPIN,50%
same,%Inh,HCK,26%
same,%Inh,HIPK1,43%
